Among the data in PubChem BioAssay are z-score values, retold here.

Structures are written as SMILES. The source made the active and inactive calls.

The nature of the test: basal 3T3-L1 adipocyte mitochondrial potential changes, profiling panel, cell-based, JC-1 fluorescence, 3T3-L1 adipocytes, 24 h, 100 nL compound (AID 1168). Further: test concentration not given here. The conditions noted are these: JC-1 mitochondrial fluorescence, higher = more signal, called active from +8 up or from −8 down.
With `CC(C)C(=C=CC[C@H](O)c1ccc(OCCO)cc1)CCO`, the z-score was -0.722 (inactive).

Regarding `C[C@H]1C2[C@H](Cc3ccccc3)NC(=O)[C@]23C(=O)N[C@H](Cc2ccccc2)C(=O)N2CCC[C@H]2C(=O)NC/C=C\C/C=C/C3[C@@H]2O[C@]12C` (some centres not stated), the z-score is 0.736 (inactive).

Take `CN(C)CCCCCCNC(=O)[C@H]1C[C@H]2C(=O)N[C@@H](CCCCN)C(=O)N2[C@H]1c1cccc(OCCO)c1`: the z-score was 0.587 (inactive).

In the case of `C=CCC(OC(C)=O)[C@@H]1[C@@H](N(Cc2cc3ccccc3o2)C(=O)c2cccc3ccccc23)c2cc(OCCCO)ccc2N1C(=O)c1ccc(-c2ccccc2)cc1` (some centres not stated), the z-score was 0.0822 (inactive).

`COC(=O)[C@@]1(Cc2ccc(OC)cc2)[C@H]2c3cc(C(=O)N4CCCC4)n(Cc4ccc(O)c(OC)c4)c3C[C@H]2CN1C(=O)c1ccccc1`: the z-score is -0.183 (inactive).

As to `COC(=O)[C@@]1(Cc2ccc(OC)cc2)[C@H]2c3cc(C(=O)N4CCCC4)n(Cc4ccc(C)c(F)c4F)c3C[C@H]2CN1C(=O)c1ccccc1`, the z-score is -0.411 (inactive).

For the molecule `C=CCOC(=O)[C@H]1[C@@H]2C(=O)O[C@@H](c3ccccc3)[C@@H](c3ccccc3)N2[C@@H](c2ccc(OCCOC(=O)[C@@H]3C[C@@H]4C(=O)N[C@@H](CCCCNC(C)=O)C(=O)N4[C@@H]3c3ccc(O)cc3)cc2)[C@]12C(=O)Nc1ccccc12`, the z-score was 0.703 (inactive).

For `COC(=O)[C@@]1(Cc2ccc(OC)cc2)[C@H]2c3cc(C(=O)N(C)C)n(Cc4ccc(S(C)(=O)=O)cc4)c3C[C@H]2CN1C(=O)c1ccccc1`, the z-score was -0.572 (inactive).

For the molecule `CC(C)=CCN[C@H](CO)c1ccccc1`, the z-score was 0.476 (inactive).

`COC(=O)[C@@]1(Cc2ccc(F)cc2)[C@H]2c3cc(C(=O)N4CCCC4)n(Cc4ccc(S(C)(=O)=O)cc4)c3C[C@H]2CN1C(=O)c1ccccc1`: the z-score was -1.3 (inactive).

As for `COc1ccc(C#Cc2ccc3c(c2)[C@]2(C(=O)N3)[C@H](C(=O)Nc3nc4ccccc4s3)[C@H]3C(=O)O[C@H](c4ccccc4)[C@H](c4ccccc4)N3[C@@H]2c2ccc(O)cc2)cc1`, the z-score is -0.298 (inactive).

With `[N-]=[N+]=Nc1ccccc1[C@H]1OC(c2ccc(OCCCO)cc2)=N[C@@]1(CCS(=O)(=O)c1ccccc1)C(N)=O`, the z-score was -0.235 (inactive).

In the case of `CC(C)c1ccc(NN2C(C(O)c3ccc(B(O)O)cc3)C=CC3C(=O)N(c4ccccc4)C(=O)C32)cc1` (configuration not stated), the z-score is -1.56 (inactive).

Take `COC(=O)[C@@]1(Cc2ccc(F)cc2)[C@H]2c3cc(C(=O)N(C)C)n(Cc4ccccc4)c3C[C@H]2CN1C(=O)c1ccccc1`: the z-score is -0.85 (inactive).

With `[N-]=[N+]=Nc1ccccc1[C@@H]1OC(c2ccc(OCCCO)cc2)=N[C@]1(Cc1ccccc1)C(=O)N1CCOCC1`, the z-score was 2.15 (inactive).

As for `CN(C)C(=O)[C@]1(Cc2ccccc2N=[N+]=[N-])N=C(c2ccc(OCCCO)cc2)O[C@@H]1c1ccccc1N=[N+]=[N-]`, the z-score was 1.41 (inactive).

For `CC(C)NC(=O)[C@@]1(c2ccc([N+](=O)[O-])cc2)CC(=O)N(C2CCCCC2)[C@@H]1c1ccc(CO)cc1I`, the z-score was 0.484 (inactive).

As to `COCCOC(=O)N1C(=O)[C@@]2(c3cc(C#Cc4ccc(OC)cc4)ccc31)[C@H](c1ccc(OCCO)cc1)N1[C@H](c3ccccc3)[C@H](c3ccccc3)OC(=O)[C@H]1[C@@H]2C(=O)N1CCN(c2ncccn2)CC1`, the z-score was 2.18 (inactive).

On to `CCC[C@@H]1C[C@@]1(CCC)[C@@H](NC(=O)c1ccccc1)c1cccc(Cl)c1`, for which the z-score was 0.349 (inactive).

For `[N-]=[N+]=Nc1ccccc1[C@H]1OC(c2ccc(OCCCO)cc2)=N[C@@]1(CCS(=O)(=O)c1ccccc1)C(=O)NCC(O)CO` (some centres not stated), the z-score is -0.22 (inactive).

Turning to `O=C1N[C@@H](Cc2ccccc2)C(=O)N2[C@@H]1C[C@@H](C(=O)O)[C@H]2c1cccc(OCCO)c1`, the z-score was -1.49 (inactive).

On to `COc1ccc([Si](C)(C)[C@@H]2[C@@H](CC(=O)N3CCC[C@H]3CO)O[C@]3(C(=O)N(c4ccccc4)c4ccccc43)[C@H]2C)cc1`, for which the z-score was -0.181 (inactive).

Consider `CC(C)N1C(=O)C[C@@](C(=O)NCC(F)(F)F)(c2ccc([N+](=O)[O-])cc2)[C@H]1c1ccc(CO)cc1`, for which the z-score was -0.502 (inactive).

`CN1C(=O)C2C=CC(C(O)C#Cc3ccccc3)N(N3CCCCC3)C2C1=O` (configuration not stated): the z-score is 0.567 (inactive).

On to `C=C(C)[C@@H]1CC=C(C(O)C2C=CC3C(=O)N(C)C(=O)C3N2Nc2ccccc2)CC1` (some centres not stated), for which the z-score was 4.5 (inactive).

Consider `C=CCOC(=O)[C@@H]1[C@H]2C(=O)O[C@H](c3ccccc3)[C@H](c3ccccc3)N2[C@H](c2ccc(OCCOC(=O)[C@@H]3C[C@@H]4C(=O)NCC(=O)N4[C@@H]3c3ccc(O)cc3)cc2)[C@@]12C(=O)Nc1ccc(I)cc12`, for which the z-score was -0.444 (inactive).

With `COC(=O)[C@@]1(Cc2ccc(OC)cc2)[C@H]2c3cc(C(=O)N(C)C)n(CCc4ccccn4)c3C[C@H]2CN1C(=O)c1ccccc1`, the z-score was -1.04 (inactive).
